Data on 22 molecules can be found in PubChem BioAssay.

Active and inactive are the calls of the source. Unless noted, no rule for the calls is given here.

The test system of experiment [1] is XIP peptide (Xip251-270) binding. The experiment can be described thus: XIP fragment 251-270 binding compounds – biochemical, small-molecule microarray, fluorescence 635/667 nm, 0.1 µg/mL protein, primary screen (AID 1182). The settings on record: fluorescent protein binding, 635 nm, higher = more signal, called active from +8 up or from −8 down.
Experiment [2] concerns XIP peptide (Xip251-270). Briefly: compounds binding XIP fragment 251-270 – biochemical, small-molecule microarray, fluorescence 635/667 nm, 0.5 µg/mL protein, primary screen (AID 1183). The settings on record: fluorescence 635 nm, higher = more signal.
Experiment [3] in a line: blood-stage malaria parasite viability loss – strain 3D7, DAPI fluorescence, 100 nL, primary screen (AID 1184).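 Also: parasites grown inside human red blood cells in medium with human serum.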 Particulars: P. falciparum 3D7 growth, 3 d, higher = more signal.
In experiment [4] the target is Homeobox protein Hox-A13 (Mus musculus) (UniProt Q62424). Briefly: disruptors of Hoxa13 oligonucleotide interaction – biochemical, fluorescence polarization, labeled oligonucleotide, primary screen (AID 1185). Particulars: Hoxa13:DNA binding, 15 min, higher = more signal, called active from +8 up or from −8 down. On the technique in general: In fluorescence polarisation assays a small probe gives low polarisation when free and higher when bound to something large.
Sequence of Homeobox protein Hox-A13 (Mus musculus) (Q62424 whole entry, looked up): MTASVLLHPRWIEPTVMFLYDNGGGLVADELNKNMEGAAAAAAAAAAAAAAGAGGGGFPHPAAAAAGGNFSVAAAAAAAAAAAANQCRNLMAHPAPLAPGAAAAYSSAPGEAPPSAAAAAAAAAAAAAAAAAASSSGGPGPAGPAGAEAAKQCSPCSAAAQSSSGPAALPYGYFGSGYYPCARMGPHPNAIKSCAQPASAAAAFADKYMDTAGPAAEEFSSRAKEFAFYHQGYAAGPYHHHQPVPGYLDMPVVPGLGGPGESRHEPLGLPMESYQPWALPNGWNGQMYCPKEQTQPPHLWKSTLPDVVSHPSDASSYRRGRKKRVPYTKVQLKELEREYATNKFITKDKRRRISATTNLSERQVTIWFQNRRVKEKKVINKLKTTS

The nature of experiment [5]: blockers of DNA damage checkpoint Chk1 activation – imaging, HeLa, hydroxyurea, phospho-Chk1 antibody, percent positive cells, primary screen (AID 1186). The settings on record: hydroxyurea-induced phospho-Chk1 immunofluorescence imaging, higher = more signal.
The nature of experiment [6]: blockers of DNA damage checkpoint Chk1 activation – imaging, HeLa, hydroxyurea, phospho-Chk1 nuclear intensity, primary screen (AID 1187). The settings on record: hydroxyurea-induced phospho-Chk1 immunofluorescence imaging, higher = more signal.

Consider `C=C1C(=O)C=C2CN(C(=O)c3ccccc3)[C@@](Cc3ccc(F)cc3)(C(=O)OC)[C@@H]12`, for which the composite z-score in experiment [1] was 0.741 (inactive); in experiment [2], 0.459. For the same molecule, the z-score was -1.59 in experiment [3], -4.76 (inactive) in experiment [4], -2.23 (inactive) in experiment [5] and -3.76 (inactive) in experiment [6].

As to `COC(=O)[C@@]1(Cc2ccc(F)cc2)[C@H]2c3cc(C(=O)N4CCCC4)n(C[C@H](O)CO)c3C[C@H]2CN1C(=O)c1ccccc1`, the composite z-score in experiment [1] is 1.17 (inactive); in experiment [2], 0.0592. The z-score was -0.534 in experiment [3], -5.57 (inactive) in experiment [4], 0.588 (inactive) in experiment [5] and 0.439 (inactive) in experiment [6].

As to `C=C(CC1([C@@H](NP(=O)(c2ccccc2)c2ccccc2)[C@H]2C[C@@H]2CCCC)CC1)c1cccc(OC)c1`, the results for the composite z-score in experiment [1] and in experiment [2] were -0.68 (inactive) and -0.207, respectively. In addition, the z-score was -0.0814 in experiment [3], -1.55 (inactive) in experiment [4], 0.731 (inactive) in experiment [5] and 0.788 (inactive) in experiment [6].

On to `COc1cc(Cc2cc3c(c(-c4ccccc4)n2)[Si](C(C)C)(C(C)C)OC3)cc(OC)c1OC`, for which the composite z-score in experiment [1] is -0.166 (inactive); in experiment [2], -1.01. Also, the z-score in experiment [3] was -0.822; in experiment [4] it was -0.497 (inactive); in experiment [5] it was -0.628 (inactive); in experiment [6], -0.317 (inactive).

Consider `CN(C)C(=O)[C@]1(CCS(=O)(=O)c2ccccc2)N=C(c2ccc(OCCCO)cc2)O[C@@H]1c1ccccc1CN=[N+]=[N-]`, for which the composite z-score is 0.556 (inactive) in experiment [1] and 0.816 in experiment [2]. The z-score in experiment [3] is -2.13; in experiment [4], -4.39 (inactive); in experiment [5] it was -0.376 (inactive); in experiment [6], -0.0306 (inactive).

Turning to `CCCCN1CC=CC23O[C@@H]4C=CCCOC(=O)C4[C@H]2C(=O)N(CCO)[C@@H]3C1=O` (some centres not stated), the composite z-score was 0.61 (inactive) in experiment [1] and 0.485 in experiment [2]. The z-score is 0.211 in experiment [3], -4.53 (inactive) in experiment [4], -0.307 (inactive) in experiment [5] and -0.815 (inactive) in experiment [6].

Turning to `COCCOC(=O)N1C(=O)[C@@]2(c3cc(C#CCC(C(=O)OC)C(=O)OC)ccc31)[C@H](c1ccc(O)cc1)N1[C@H](c3ccccc3)[C@H](c3ccccc3)OC(=O)[C@H]1[C@@H]2C(=O)N1CCc2cc(OC)c(OC)cc2C1`, the figures for the composite z-score in experiment [1] and in experiment [2] were 0.406 (inactive) and 0.803, respectively. The z-score in experiment [3] was -2.15; in experiment [4] it was -1.37 (inactive); in experiment [5], -0.0407 (inactive); in experiment [6] it was 0.46 (inactive).

Consider `C=C(COC)C(=O)CC[C@H](OC(C)=O)c1ccccc1OCCO`, for which the composite z-score in experiment [1] was -0.245 (inactive); in experiment [2], 0.337. The z-score was -2.64 in experiment [3], -3.78 (inactive) in experiment [4], -0.201 (inactive) in experiment [5] and -0.218 (inactive) in experiment [6].

On to `COc1ccc(C(O)C2C=CC3C(=O)N(C)C(=O)C3N2Nc2ccccc2)cc1` (configuration not stated), for which the composite z-score in experiment [1] is 0.488 (inactive); in experiment [2] it was 0.592. Further, the z-score in experiment [3] is -0.142; in experiment [4], -3.64 (inactive); in experiment [5], 0.158 (inactive); in experiment [6] it was -0.0307 (inactive).

Take `C=CCNC(=O)[C@H]1[C@@H]2C(=O)O[C@@H](c3ccccc3)[C@@H](c3ccccc3)N2[C@@H](c2ccc(OCCO)cc2)[C@]12C(=O)Nc1ccc(C#Cc3ccc(OC)cc3)cc12`: the values for the composite z-score in experiment [1] and in experiment [2] were 0.43 (inactive) and 0.773, respectively. Further, the z-score in experiment [3] is -2.39; in experiment [4], -0.279 (inactive); in experiment [5], 0.165 (inactive); in experiment [6], 0.202 (inactive).

On to `O=C1c2ccccc2[C@](Cc2ccccc2I)(C(=O)NCCN2CCOCC2)[C@H](c2ccc(CO)cc2)N1Cc1ccccc1C(F)(F)F`, for which the composite z-score in experiment [1] was 0.0302 (inactive); in experiment [2], 0.627. The z-score in experiment [3] was -1.29; in experiment [4], -4.81 (inactive); in experiment [5] it was -0.0107 (inactive); in experiment [6] it was -0.105 (inactive).

On to `CCCCC(=C=CC[C@@H](O)c1ccc(OCCO)cc1)CCO`, for which the composite z-score in experiment [1] was 0.218 (inactive); in experiment [2], 0.336. Moreover, the z-score in experiment [3] is -1.39; in experiment [4], -3.71 (inactive); in experiment [5], 0.102 (inactive); in experiment [6], 0.509 (inactive).

As to `COc1cccc(C)c1NC(=O)O[C@H]1[C@H](OC(=O)Nc2ccc3c(c2)OCO3)[C@H](OC(=O)Nc2ccc3c(c2)OCO3)[C@@H](OC)O[C@@H]1CO`, the composite z-score was 0.574 (inactive) in experiment [1] and 0.798 in experiment [2]. The z-score in experiment [3] was -2.29; in experiment [4], -7.67 (inactive); in experiment [5] it was -0.698 (inactive); in experiment [6], -1.29 (inactive).

Regarding `CC(C)c1ccc(NN2C(C(O)C3CCCCC3)C=CC3C(=O)N(c4ccccc4)C(=O)C32)cc1` (configuration not stated), the results for the composite z-score in experiment [1] and in experiment [2] were 0.668 (inactive) and 0.788, respectively. The z-score in experiment [3] is 0.142; in experiment [4], -2.78 (inactive); in experiment [5], 0.333 (inactive); in experiment [6] it was -0.566 (inactive).

In the case of `CC(C)(C)OC(=O)CC[C@]1(C(N)=O)N=C(c2ccc(OCCCO)cc2)O[C@H]1c1ccccc1N=[N+]=[N-]`, the composite z-score is 0.466 (inactive) in experiment [1] and 0.351 in experiment [2]. The z-score in experiment [3] is 0.129; in experiment [4], -6.52 (inactive); in experiment [5], -0.373 (inactive); in experiment [6], -0.285 (inactive).

For the molecule `CN1C(=O)C2C=CC(C(O)c3cccs3)N(N(c3ccccc3)c3ccccc3)C2C1=O` (configuration not stated), the composite z-score is 0.564 (inactive) in experiment [1] and 0.482 in experiment [2]. For the same molecule, the z-score in experiment [3] is -0.0266; in experiment [4], -4.42 (inactive); in experiment [5], 0.557 (inactive); in experiment [6], -0.499 (inactive).

As for `C=C(COC)C(=O)CC[C@@H](OC(=O)c1ccccc1-c1ccccc1C(=O)O)c1ccccc1OCCO`, the values for the composite z-score in experiment [1] and in experiment [2] were 0.106 (inactive) and 0.17, respectively. Besides, the z-score in experiment [3] is -2.51; in experiment [4], -5.71 (inactive); in experiment [5], 0.788 (inactive); in experiment [6] it was 0.888 (inactive).

In the case of `C=CCOC(=O)[C@H]1[C@@H]2C(=O)O[C@@H](c3ccccc3)[C@@H](c3ccccc3)N2[C@@H](c2ccc(OCCOC(=O)[C@H]3C[C@H]4C(=O)NCC(=O)N4[C@H]3c3cccc(OCCO)c3)cc2)[C@]12C(=O)Nc1ccc(I)cc12`, the figures for the composite z-score in experiment [1] and in experiment [2] were 0.585 (inactive) and 0.649, respectively. Besides, the z-score in experiment [3] was -1.8; in experiment [4] it was 0.871 (inactive); in experiment [5] it was -1.38 (inactive); in experiment [6], -1.12 (inactive).

In the case of `C[C@]12C(=O)N(CCO)[C@@H]3C(=O)N(c4ccc(Cl)cc4)CC=CC31O[C@@H]1/C=C\CCCOC(=O)C12` (some centres not stated), the composite z-score in experiment [1] was -0.0502 (inactive); in experiment [2] it was 0.913. Moreover, the z-score was -1.39 in experiment [3], -3.46 (inactive) in experiment [4], 0.245 (inactive) in experiment [5] and 0.129 (inactive) in experiment [6].

For the molecule `COCCOC(=O)N1C(=O)[C@@]2(c3cc(C#CCNC(N)=O)ccc31)[C@H](C(=O)Nc1nc3ccccc3s1)[C@H]1C(=O)O[C@H](c3ccccc3)[C@H](c3ccccc3)N1[C@@H]2c1ccc(O)cc1`, the composite z-score in experiment [1] was -0.0637 (inactive); in experiment [2], 0.321. Moreover, the z-score in experiment [3] is 0.106; in experiment [4] it was -0.879 (inactive); in experiment [5] it was -0.0038 (inactive); in experiment [6], -0.0749 (inactive).

Consider `CC(C)[Si]1(C(C)C)OCc2cc(-c3ccc(-c4ccc(Cl)c(Cl)c4)o3)nc(-c3ccc(Oc4ccccc4)cc3)c21`, for which the figures for the composite z-score in experiment [1] and in experiment [2] were 0.146 (inactive) and 0.548, respectively. Besides, the z-score is -0.497 in experiment [3], -1.74 (inactive) in experiment [4], 0.0415 (inactive) in experiment [5] and -0.0792 (inactive) in experiment [6].

Regarding `CC(C)N1C(=O)[C@@]2(Cc3ccccc31)c1ccccc1C(=O)N(Cc1ccccc1C(F)(F)F)[C@H]2c1ccc(CO)cc1`, the values for the composite z-score in experiment [1] and in experiment [2] were -0.0547 (inactive) and 0.471, respectively. The z-score in experiment [3] was -0.35; in experiment [4] it was -0.791 (inactive); in experiment [5] it was 0.0153 (inactive); in experiment [6] it was -0.0497 (inactive).
